Source: PubChem BioAssay
This is a sample that favours compounds with a hit; in the whole collection about 19% have one here.
TGFb SMAD3 inh = blocks TGF-b signaling. HepG2 CAGA-GFP TGF-b/SMAD3 reporter, GFP fluorescence, 18 h; TGF-beta stimulated, 500 pg/mL final. Potency, µM (highest dose often 46.1 µM), without a hit: at the highest dose activity, negative = inhibition, usual class: inhibitors. hit rate 1.2% among 410,000; also: potency is read from the fitted curve at half-maximal effect; % is scaled to controls: 0 for no effect and ±100 for the full control effect; nearly all actives have a fitted effect of over 65% in size
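Using HEPG2 CAGA-GFP reporter cells at 1000 cells/well, we pinned test compounds, stimulated with recombinant TGF-beta (500 pg/mL final) and measured total well GFP after 18 h.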
ASM inhibitor = inhibitors of human secretory acid sphingomyelinase | P17405 | placental ASM, HMU-PC fluorogenic substrate, 60 min | Potency, µM (highest dose often 57.5 µM), inactives show at the top dose activity change, negative = inhibition, actives largely listed as inhibitors | hit rate 0.006% among 340,000 | AID 504937; also: potency is read from the fitted curve at half-maximal effect
Target sequence (P17405 47-631 limits assumed): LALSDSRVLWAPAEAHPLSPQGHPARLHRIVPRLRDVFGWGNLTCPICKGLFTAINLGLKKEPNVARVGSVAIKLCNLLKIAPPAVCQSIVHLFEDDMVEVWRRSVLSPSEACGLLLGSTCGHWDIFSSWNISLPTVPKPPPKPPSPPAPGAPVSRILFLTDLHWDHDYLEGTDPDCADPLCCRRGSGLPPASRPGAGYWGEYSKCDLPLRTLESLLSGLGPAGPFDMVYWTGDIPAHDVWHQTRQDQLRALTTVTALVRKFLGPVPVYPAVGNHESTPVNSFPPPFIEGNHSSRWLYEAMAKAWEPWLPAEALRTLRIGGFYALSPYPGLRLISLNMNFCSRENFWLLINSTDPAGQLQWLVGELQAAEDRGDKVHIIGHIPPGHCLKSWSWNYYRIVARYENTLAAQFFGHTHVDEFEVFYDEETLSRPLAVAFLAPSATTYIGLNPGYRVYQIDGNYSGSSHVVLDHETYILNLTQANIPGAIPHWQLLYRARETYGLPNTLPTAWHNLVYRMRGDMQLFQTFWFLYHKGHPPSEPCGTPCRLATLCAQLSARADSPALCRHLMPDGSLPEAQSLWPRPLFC
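Human placenta-derived ASM enzyme was preincubated with compound for 10 minutes at room temperature, then given fluorogenic substrate HMU-PC0 (9 uM final) for 60 minutes at 37 °C; a pH 10 stop preceded fluorescence reading at Ex 386/Em 447 nm.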
IL-1B inflam inh = inflammasome signaling inhibition, IL-1 beta readout; AID 743279; THP-1 LPS/ATP IL-1B secretion, AlphaLISA, 16 h; stronger effect = lower value; activity change, % at 57.5 µM; hit rate 4.7% among 360,000; in the data active = activity change below about -50%; inconclusive = mostly about -30% to -49%; also: % is scaled to controls: 0 for no effect and ±100 for the full control effect
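THP-1 cells pretreated 1 hr with compounds (up to 57.5 uM final), then stimulated with LPS (250 ng/mL final) plus ATP (1.25 mM final); secreted IL-1B measured by AlphaLISA after 16 hr, decreased signal indicating inhibition.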
TDP1 cell noCPT = qHTS for Inhibitors of human tyrosyl-DNA phosphodiesterase 1 (TDP1): qHTS in cells in absence of CPT. hit rate 15% among 420,000. Potency, µM (highest dose often 46.2 µM), without a hit: at the top dose activity change, negative = growth inhibition, most hits filed as inhibitors. DT40 Tdp1-/- hTDP1 cells, no CPT, ATP luminescence, 48 h. AID 686978, 2013; also: potency is read from the fitted curve at half-maximal effect; % is scaled to controls: 0 for no effect and ±100 for the full control effect; nearly all actives have a fitted effect of over 55% in size
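Readout: luminescence from CellTiter-Glo after 30 min in the dark at RT. Cells: DT40 Tdp1-/- with stable hTDP1, 400/well. Exposure: compounds alone, ≥48 hr, 37 °C.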
HepG2 viability = counter-screen for TGF-b inhibitors: cytotoxicity in HepG2 cells | HepG2 CAGA-GFP viability, ATP luminescence, 18 h | Potency, µM (doses to about 46.1 µM), inactives show at the top dose activity change, negative = cytotoxicity, actives largely listed as cytotoxic | hit rate 0.76% among 410,000 | AID 588856; also: potency is read from the fitted curve at half-maximal effect
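CellTiter-Glo luminescence gave cytotoxicity after 18 hours at 37 degrees C. The cells were HepG2 CAGA-GFP in 1% FBS DMEM, stimulated with 500 pg/mL TGF-beta after compound addition. %Activity was normalised to no-cell wells (complete cell-killing) and DMSO (no toxicity), and curves were fitted and classified.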
TDP1 cell CPT = growth inhibition of DT40 Tdp1-/-;hTDP1 cells with camptothecin (screen for TDP1 inhibitors) | Potency, µM (top dose mostly 46.2 µM), for the others: top-dose activity change, negative = growth inhibition, most hits filed as inhibitors | hit rate 12% among 420,000 | AID 686979 | chicken DT40 Tdp1-/-;hTDP1 cells + 20 nM CPT, ATP luminescence, 48 h; also: potency is read from the fitted curve at half-maximal effect; % is scaled to controls: 0 for no effect and ±100 for the full control effect; nearly all actives have a fitted effect of over 55% in size
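Chicken DT40 Tdp1-/- cells complemented with human TDP1, 400 cells/well, exposed to compounds plus 20 nM camptothecin for at least 48 h at 37 C; viability read as ATP content by CellTiter-Glo luminescence.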
The depositor's hits bear a star; i = inactive; ? = inconclusive; · = not tested or not shown; [ ] = another dose, or the depositor's remark. Unless noted, calls follow the shape of the dose curve; as a rule, active = well fitted curve in the direction sought with a large enough effect; inconclusive = small, poorly fitted or top-dose-only effect, or another doubt; inactive = no such curve, though single readings can be large; an effect the other way counts as inactive or inconclusive.

SMILES	TGFb SMAD3 inh	ASM inhibitor	IL-1B inflam inh	TDP1 cell noCPT	HepG2 viability	TDP1 cell CPT
Cc1cccc(-n2nnnc2SCn2nnc3ccccc3c2=O)c1	-2%	0%	9	?	6%	?
NCCc1nc(-c2ccccc2)cs1	14%	6%	-52*	-23%	-10%	4%
S=C1NC[C@H](Cc2cccc3ccccc23)N1CC1CCCCC1	?	-25%	18	23µM*	-8%	?
N#CCSc1nc2ccccc2c(=O)n1C1CCCCC1	1%	-2%	10	?	2%	-12%
Cc1ccc(Cc2c(-c3ccco3)nc3c(C)cc(Br)cn23)cc1	?	·	-70*	6.5µM*	-103%	3.7µM*
CC(/C=N/NC(=O)c1ccncc1)=C\c1ccccc1	-7%	1%	-5	-6%	-7%	1%
O=C(NC(=S)Nc1ccccc1N1CCCC1)c1ccc([N+](=O)[O-])cc1	-19%	-4%	-21	18µM*	9%	26µM*
Cc1cccc(NC(=O)CSc2nnc(CNC(=O)c3ccco3)n2C)c1	-1%	7%	18	16%	7%	5%
Cn1c(=O)c2c(-c3ccc(Cl)cc3)ccnc2n(C)c1=O	10%	·	·	?	-8%	-11%
Cc1nc(N2CCOCC2)c2c(C(=O)N(C)c3ccccc3)c(C)oc2n1	-9%	·	·	7%	1%	1%
O=C(CSc1nnc(-c2ccco2)n1CC1CCCO1)c1ccc(F)cc1 (stereo not given)	-5%	1%	-18	21µM*	-71%	18µM*
Cc1cc(C(=O)NNCc2ccccc2)no1	6%	2%	13	30%	-23%	8%
O=[N+]([O-])c1ccc(N2CCC(=NOCc3ccc(Cl)cc3)CC2)cc1	?	-16%	?	10µM*	-1%	21µM*
S=C(NC1CCCCC1)N1CCOCCOCCN(C(=S)NC2CCCCC2)CCOCCOCC1	?	10%	-9	?	-13%	?
Cc1cc(OCCCn2ccnc2)ccc1[N+](=O)[O-]	31%	2%	-79*	?	9%	-29%
C=CC(C1=CC(=O)C(OC)=CC1=O)c1ccc(OC)cc1 (stereo not given)	·	·	·	2.9µM*	·	3.3µM*
COc1ccc2cc(C(=O)/C=C/c3cc(OC)c(OC)c(OC)c3)ccc2c1	7%	-2%	-62*	21µM*	-6%	26µM*
Cc1ccc(-n2c(P(C)(=O)O)nc3ccccc32)cc1	0%	4%	-1	4%	3%	1%
O=C(O[C@H]1[C@H](Cc2ccccc2)NS(=O)(=O)[C@H]2CC3C=C[C@]12O3)c1ccc(Br)cc1	-20%	·	·	?	40%	?
CCC1CN(Cc2cn[nH]c2-c2ccccc2)Cc2cc(OC)ccc2O1 (stereo not given)	·	·	·	18µM*	·	-7%[9.04 µM]
C=CC(C1=CC(=O)C(OC)=CC1=O)c1ccccc1 (stereo not given)	·	·	·	2.9µM*	·	3.7µM*
CCn1c(O)c(N=NC(=O)CNC(=O)Cc2ccccc2)c2ccccc21	-7%	-7%	-9	18%	-6%	-20%
CC(=O)Nc1sc(N/N=C\c2ccccc2Cl)nc1-c1cccs1	-5%	0%	-3	18µM*	-29%	16µM*
O=[N+]([O-])c1ccc(-c2c(-c3ccccc3)ncc3cc(F)ccc23)cc1	-6%	-15%	23	18µM*	-25%	15µM*
O=C1c2cc(F)ccc2OC2(CCNCC2)C12CC(c1ccccc1)=NO2 (stereo not given)	1%	-10%	-53*	?	-50%	15µM*
SMILES	TGFb SMAD3 inh	ASM inhibitor	IL-1B inflam inh	TDP1 cell noCPT	HepG2 viability	TDP1 cell CPT
Cc1ccc2c(c1)C1CC(C)(O2)N(c2cccc(C(=O)NCc3ccccn3)c2)C(=O)N1 (stereo not given)	2%	0%	-5	?	-9%	?
COc1ccc(CCNC(=O)C(C)SCC(=O)Nc2ccc(F)cc2)cc1 (stereo not given)	-20%	4%	-10	-26%	-9%	-15%
COc1ccccc1N1CCN(C(=O)CSc2nc(-c3ccc(C(C)C)cc3)no2)CC1	?	·	·	6.5µM*	-25%	23µM*
O=C(NCc1ccccc1)[C@@H]1CCCN1C(=O)[C@@H]1CCCN1C(=O)c1cccs1	·	·	-57*	-41%	·	-44%
CS(=O)(=O)Nc1ccc(C2=NN(C(=O)C3CCCCC3)C(c3cccs3)C2)cc1 (stereo not given)	-13%	127%	-59*	23µM*	-19%	?
Nc1nnnn1/N=C/c1ccc(N2CCCCC2)c([N+](=O)[O-])c1	5%	-13%	-7	13µM*	0%	21µM*
COc1ccc2nc(N(Cc3cccnc3)C(C)=O)sc2c1	-14%	·	·	4%	-6%	-7%
Cc1cc(C)n2c(Nc3ccc(C(C)C)cc3)c(-c3ccsc3)nc2n1	3.5µM*	·	·	?	-21%	?
CCOc1cc(N2CCOCC2)c(OCC)cc1NC(=O)COC(=O)[C@@H]1CCCN1S(=O)(=O)c1ccccc1F	-16%	-2%	21	?	-18%	?
CC(=O)N1CCC(O)(c2cccc(C(F)(F)F)c2)CC1	-4%	7%	0	-6%	-3%	-14%
O=C(COC(=O)c1cnccn1)c1ccc(Cl)c([N+](=O)[O-])c1	-9%	-4%	-60*	?	-29%	?
S=c1nc(C2CC2)[nH]c2ccccc12	-5%	?	24	?	3%	?
C=C1C=C(C(F)F)n2ncc(C(=O)N3CCc4ccccc4C3)c2N1	9%	·	·	?	20%	?
CCOC(=O)c1c(NC(=S)Nc2ccc(Cl)cc2)sc2c1CCN(C)C2	2%	i	-15	?	-39%	16µM*
CNc1ccc(C=C2c3ccccc3-c3ccccc32)cc1	?	·	·	13µM*	-40%	?
CC(=O)c1ccc(-c2nnc(CCC(=O)N3CCCC(C(=O)CC(C)C)C3)o2)s1 (stereo not given)	-9%	2%	3	?	-6%	13µM*
COc1ccc(-n2nnnc2SCC(=O)Nc2c(C)n[nH]c2C)cc1	-8%	-1%	12	-13%	-15%	-1%
